Measured values as given in PubChem BioAssay (NCI).
The panel holds about 83,000 compounds, 20% with a hit somewhere; the sample as a whole holds those more often.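 Cell lines were cultured in 96-well plates, exposed to a single compound concentration, and assessed for percent growth 48 hours later.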 Calls of active or inactive are those of the source. The calls were made as follows: active = growth percent below 10; inactive = the rest.

Legend:
Test in all cases: NCI-60 one-dose screen, 48 h (100 = growth as untreated, 0 = no growth, -100 = all killed)
Settings in all cases: 10 µM unless noted
SK-MEL-2 melanoma = system: SK-MEL-2 melanoma
EKVX NSCLC = system: EKVX NSCLC
SN12C renal = system: SN12C renal
UO-31 renal = system: UO-31 renal
TK-10 renal = system: TK-10 renal
ACHN renal = system: ACHN renal
CAKI-1 renal = system: CAKI-1 renal
A498 renal = system: A498 renal
CCRF-CEM leukemia = system: CCRF-CEM leukemia
MOLT-4 leukemia = system: MOLT-4 leukemia

Measured: growth

CC(C)(Sc1cc(C(C)(C)C)c(O)c(C(C)(C)C)c1)Sc1cc(C(C)(C)C)c(OC(=O)CCC(=O)O)c(C(C)(C)C)c1
inactive: SK-MEL-2 melanoma 23.4% | EKVX NSCLC 44.1% | SN12C renal 34.2% | UO-31 renal 33.2% | TK-10 renal 60.5% | ACHN renal 44.5% | CAKI-1 renal 54.5% | A498 renal 63.6% | CCRF-CEM leukemia 35.8% | MOLT-4 leukemia 73.3%

COc1ccc(N/N=C/c2cn(-c3ccc(C(=O)O)cc3)nc2-c2cc3ccccc3oc2=O)cc1
inactive: SK-MEL-2 melanoma 60.3% | EKVX NSCLC 46.6% | SN12C renal 89.2% | UO-31 renal 22.8% | TK-10 renal 97.1% | ACHN renal 28.6% | CAKI-1 renal 60.8% | A498 renal 125% | CCRF-CEM leukemia 32.9% | MOLT-4 leukemia 34.6%

Cc1cccc(N2C(=O)/C(=C/C(Cl)=C/c3ccc([N+](=O)[O-])cc3)SC2=S)c1C
inactive: SK-MEL-2 melanoma 64% | CAKI-1 renal 35.7% | A498 renal 61.1%
active: EKVX NSCLC -3.56% | SN12C renal -13.4% | UO-31 renal -72.6% | TK-10 renal -9.69% | ACHN renal -84.1% | CCRF-CEM leukemia 3.24% | MOLT-4 leukemia 5.73%

Cc1ccc2c(/C=C/C(=O)c3cc(CN4CCOCC4)c(O)c4nc(C)ccc34)cc(CN3CCOCC3)c(O)c2n1
inactive: EKVX NSCLC 31.5% | TK-10 renal 17.8% | CAKI-1 renal 12.9%
active: SK-MEL-2 melanoma -2.61% | SN12C renal 7.92% | UO-31 renal -16.8% | ACHN renal -26.3% | A498 renal -16.5% | CCRF-CEM leukemia 3.28% | MOLT-4 leukemia -2.3%

O=C(Nc1cccnc1Nc1ccccc1)c1cn(Cc2cccc(Oc3ccccc3)c2)nn1
inactive: SK-MEL-2 melanoma 75.6% | EKVX NSCLC 59.8% | SN12C renal 56.7% | UO-31 renal 51.8% | TK-10 renal 82.1% | ACHN renal 76.6% | CAKI-1 renal 69.6% | A498 renal 45.3% | CCRF-CEM leukemia 47.4% | MOLT-4 leukemia 31.1%

COc1ccc(-c2cc(C(=O)N3N=C(c4ccc(N)cc4)CC3c3ccc(Cl)cc3)c3cc(OC)ccc3n2)cc1 (centres undefined)
inactive: SK-MEL-2 melanoma 88.5% | EKVX NSCLC 88.1% | SN12C renal 84.5% | UO-31 renal 57% | TK-10 renal 101% | ACHN renal 47% | CAKI-1 renal 90.5% | A498 renal 87.8% | CCRF-CEM leukemia 23.1% | MOLT-4 leukemia 32.5%

Cc1cn(C)cn1
inactive: SK-MEL-2 melanoma 103% | EKVX NSCLC 105% | SN12C renal 105% | UO-31 renal 82.5% | TK-10 renal 95.9% | ACHN renal 108% | CAKI-1 renal 88.7% | A498 renal 114% | CCRF-CEM leukemia 97.3% | MOLT-4 leukemia 105%

CCN(CC)C(=O)CC1=C(C)/C(=C/c2[nH]c(-c3ccc[nH]3)cc2OC)N=C1C
inactive: EKVX NSCLC 32.7% | SN12C renal 29.1% | TK-10 renal 28.2% | CCRF-CEM leukemia 25.8% | MOLT-4 leukemia 12.4%
active: SK-MEL-2 melanoma -36.1% | UO-31 renal -59.3% | ACHN renal 1.61% | CAKI-1 renal -8.05% | A498 renal -8.32%

CSc1ccc2c3c(n(CCCn4ccnc4)c(=O)c2c1)-c1ccccc1C3=O
active: MOLT-4 leukemia -3.86%
inactive: SK-MEL-2 melanoma 97.1% | EKVX NSCLC 84.4% | SN12C renal 45.1% | UO-31 renal 26.3% | TK-10 renal 83.1% | ACHN renal 12.4% | CAKI-1 renal 24.6% | A498 renal 68.5% | CCRF-CEM leukemia 15.6%

O=C1C=CC2(O)OC/C(=C\c3ccccc3)C(O)=C2C1=O (centres undefined)
inactive: SK-MEL-2 melanoma 53.4% | EKVX NSCLC 54.1% | TK-10 renal 11.5% | CAKI-1 renal 10.6% | A498 renal 108%
active: SN12C renal -30.7% | UO-31 renal -91.5% | ACHN renal -70.5% | CCRF-CEM leukemia 2.55% | MOLT-4 leukemia 7.42%

CCCn1c(=S)sc2c(NNC(C)=O)nc(C)nc21
inactive: SK-MEL-2 melanoma 92.5% | EKVX NSCLC 88.5% | SN12C renal 101% | UO-31 renal 90% | TK-10 renal 94.5% | ACHN renal 88.1% | CAKI-1 renal 70.7% | A498 renal 78.1% | CCRF-CEM leukemia 88% | MOLT-4 leukemia 114%

O=C(CSc1nnnn1-c1ccccc1)Nc1ccc(Oc2ccccc2)cc1
inactive: SK-MEL-2 melanoma 81% | EKVX NSCLC 100% | SN12C renal 88.4% | UO-31 renal 77.2% | TK-10 renal 119% | ACHN renal 99.7% | CAKI-1 renal 107% | A498 renal 103% | CCRF-CEM leukemia 114% | MOLT-4 leukemia 91.7%

Nc1ncnc2c1N=C(c1ccc(Cl)cc1)CC(c1cccc(Nc3ccnc4cc(Cl)ccc34)c1)N2 (centres undefined)
active: CCRF-CEM leukemia 4%
inactive: SK-MEL-2 melanoma 76.6% | EKVX NSCLC 59.4% | SN12C renal 67.1% | UO-31 renal 47.2% | TK-10 renal 117% | ACHN renal 84.2% | CAKI-1 renal 65.7% | A498 renal 51.1% | MOLT-4 leukemia 12.3%

CN1C(=O)/C(=C/c2ccc(C(=O)Nc3ncc(Cc4cccc(C(F)(F)F)c4)s3)cc2)SC1=S
inactive: SK-MEL-2 melanoma 56.7% | EKVX NSCLC 37.1% | SN12C renal 73.4% | UO-31 renal 51.1% | TK-10 renal 47.5% | ACHN renal 32.4% | CAKI-1 renal 22% | A498 renal 35.6% | MOLT-4 leukemia 46.8%
active: CCRF-CEM leukemia 7.85%

CN(C)C1CN(C(=O)c2cc(-c3ccc4ncnc(N5CCc6cc(F)c(Cl)cc65)c4c3)cnc2N)C1
active: SK-MEL-2 melanoma -11.5% | UO-31 renal 7.34% | TK-10 renal 5.66% | CAKI-1 renal 0.593% | A498 renal -78.2% | MOLT-4 leukemia 4.86%
inactive: EKVX NSCLC 10.1% | SN12C renal 11.1% | ACHN renal 10.8% | CCRF-CEM leukemia 15.7%

CC(=O)c1c(Nc2cccc(F)c2)[nH]c2c(Cl)cc(Cl)c(Cl)c2c1=O
inactive: EKVX NSCLC 10.8% | TK-10 renal 12.5%
active: SK-MEL-2 melanoma -37.5% | SN12C renal -0.0775% | UO-31 renal 6.24% | ACHN renal 2.02% | CAKI-1 renal -5.89% | A498 renal -41.6% | CCRF-CEM leukemia 8.65% | MOLT-4 leukemia 4.94%

CN(C)CCCn1c2c(c3cnccc3c1=O)C(=O)c1ccccc1-2
inactive: EKVX NSCLC 40.9% | A498 renal 25.8%
active: SK-MEL-2 melanoma -13.5% | SN12C renal 1.1% | UO-31 renal -39% | TK-10 renal 3.67% | ACHN renal -25.9% | CAKI-1 renal 1% | CCRF-CEM leukemia 9.81% | MOLT-4 leukemia -2.22%

Cc1cccc(N=Nc2cccc(C)c2)c1
inactive: SK-MEL-2 melanoma 110% | EKVX NSCLC 96.2% | SN12C renal 96.7% | UO-31 renal 86.8% | TK-10 renal 114% | ACHN renal 99.8% | CAKI-1 renal 96.2% | A498 renal 93.8% | CCRF-CEM leukemia 108% | MOLT-4 leukemia 111%

Cc1ccc(NC(=O)c2sc3nc(C)c(C(O)c4ccccc4)cc3c2N)cc1 (centres undefined)
active: A498 renal -8.03% | CCRF-CEM leukemia 7.67%
inactive: SK-MEL-2 melanoma 42.5% | EKVX NSCLC 48% | SN12C renal 18.9% | UO-31 renal 41.6% | TK-10 renal 53% | ACHN renal 32.8% | CAKI-1 renal 33.8% | MOLT-4 leukemia 18.1%

C[C@H](c1nc2ccc(C#N)cc2[nH]1)[C@H]1CC[C@H]2[C@@H]3CCC4=CC(=O)CC[C@]4(C)[C@H]3CC[C@]12C
inactive: SK-MEL-2 melanoma 84.9% | EKVX NSCLC 58.4% | SN12C renal 69.5% | UO-31 renal 51.8% | TK-10 renal 95.2% | ACHN renal 80.4% | CAKI-1 renal 50.8% | A498 renal 14.5% | CCRF-CEM leukemia 46.5% | MOLT-4 leukemia 49.2%

c1ccc(Cn2cc3c(c2-c2ccccc2)CCc2cnoc2-3)cc1
inactive: SK-MEL-2 melanoma 93.4% | EKVX NSCLC 80.1% | SN12C renal 101% | UO-31 renal 80.1% | TK-10 renal 101% | ACHN renal 101% | CAKI-1 renal 84.1% | A498 renal 54% | CCRF-CEM leukemia 48.3% | MOLT-4 leukemia 58.5%

O=C(/C=C/C12c3ccccc3C(c3ccccc31)C1C(=O)NC(=O)C12)c1ccco1 (centres undefined)
active: SK-MEL-2 melanoma 7.24% | CCRF-CEM leukemia -5.48% | MOLT-4 leukemia 6.25%
inactive: EKVX NSCLC 55.6% | SN12C renal 22.6% | UO-31 renal 42% | TK-10 renal 33.6% | ACHN renal 45.6% | CAKI-1 renal 48.1% | A498 renal 61.7%

C[C@H]1[C@H](C)CC[C@]2(C(=O)NCCNCCN)CC[C@]3(C)C(=CC[C@@H]4[C@@]5(C)CCC(=O)C(C)(C)[C@@H]5CC[C@]43C)[C@H]12
inactive: SK-MEL-2 melanoma 91.4% | EKVX NSCLC 79.4% | SN12C renal 68.2% | UO-31 renal 60.3% | TK-10 renal 74% | ACHN renal 77.1% | CAKI-1 renal 61.5% | A498 renal 75%
active: CCRF-CEM leukemia -11.7% | MOLT-4 leukemia -9.76%

CCOC(=O)CNC1=C(Cl)C(=O)N(Cc2ccc(Cl)cc2)C1=O
inactive: SK-MEL-2 melanoma 101% | EKVX NSCLC 100% | SN12C renal 99.1% | UO-31 renal 66.6% | TK-10 renal 102% | ACHN renal 101% | CAKI-1 renal 95.4% | A498 renal 90.3% | CCRF-CEM leukemia 102% | MOLT-4 leukemia 98.2%

O=C(/C=C/c1ccccc1Cl)c1cccc(OCCCCOc2cccc(C(=O)/C=C/c3ccccc3Cl)c2)c1
inactive: SK-MEL-2 melanoma 110% | EKVX NSCLC 107% | SN12C renal 95.8% | UO-31 renal 83.9% | TK-10 renal 118% | ACHN renal 98.4% | CAKI-1 renal 93.4% | A498 renal 109% | MOLT-4 leukemia 93.9%

O=C(N/N=C/c1ccc(Cl)cc1)c1ccc(NC(=O)c2ccccn2)cc1
active: UO-31 renal 0.719% | ACHN renal -0.994%
inactive: SK-MEL-2 melanoma 78.7% | EKVX NSCLC 68.2% | SN12C renal 38.2% | TK-10 renal 47.3% | CAKI-1 renal 41.2% | A498 renal 81.2% | CCRF-CEM leukemia 91% | MOLT-4 leukemia 79.5%
